EBV gp42 inh = blocks Epstein-Barr virus glycoprotein 42 binding. Q1HVG2. Fluorescence polarization binding assay, mP read-out. AID 1085. hit rate 0.42% among 220,000. inhibition, % (tested at 21.74 µM); in the data active means inhibition above about 50%
Target sequence (Q1HVG2 whole entry, looked up): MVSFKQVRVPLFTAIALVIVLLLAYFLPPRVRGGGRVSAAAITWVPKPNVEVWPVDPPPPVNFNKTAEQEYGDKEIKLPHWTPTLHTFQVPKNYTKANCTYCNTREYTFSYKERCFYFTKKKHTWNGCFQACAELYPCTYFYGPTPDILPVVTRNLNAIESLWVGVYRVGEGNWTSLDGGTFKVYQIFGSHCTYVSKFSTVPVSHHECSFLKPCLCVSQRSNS
eIF4E 4G PPI = eIF4E/eIF4G interaction inhibition in translation initiation; hit rate 0.37% among 220,000; TR-FRET eIF4E-eIF4GI(517-606) binding, 2 h; AID 782; inhibition, % at 21.7 µM; P63073+Q04637;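 active means inhibition above about 30%, limit read from the data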
L929 necroptosis = L929 zVAD cell death inhibition; L929 zVAD necroptosis rescue, ATP luminescence, 24 h; with zVAD 60 µM; AID 1377; viability rescue, % at 10 µM; hit rate 0.38% among 220,000;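 active means activation, scaled between plate controls, above about 75%, limit read from the data; inactive means activation under that limit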
TNF death inh = TNF-alpha cell death inhibition in Jurkat FADD-/- cells. Jurkat FADD-/- TNF necroptosis rescue, ATP luminescence, 24 h; 0 = TNF only, 100 = no-TNF cells. activation (protection from cell death), % at 10 µM. hit rate 0.068% among 220,000. AID 463075;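 active means activation, meaning protection from cell death, of at least 50% relative to plate controls; inactive means activation below 50%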;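 further: necroptosis triggered by 40 ng/mL TNF-alpha added together with compound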
Hits are given with their value; - = inactive; . = no result shown; + = active, no number; [ ] = remark or other dose. Most compounds without a hit are left out; they make up all but 1.2% or so of the library.

SMILES	EBV gp42 inh	eIF4E 4G PPI	L929 necroptosis	TNF death inh
C/C(=N\NC(=O)Cc1c(C)[nH][nH]c1=O)c1cccc(Br)c1	-	97.3	-	-
Cc1ccc(C)c(/C=N/Nc2ccccn2)c1	-	-	-	-
CNc1cccc2c1C(=O)c1ccccc1C2=O	78.4	-	-	-
O=C(Nc1ncc(Cc2ccccc2)s1)c1cccs1	-	-	83	-
Cc1ccc(-c2nc(N)s[n+]2-c2ccccc2)cc1	-	-	-	-
O=S(=O)(Nc1ccc2c(c1)OCCO2)c1cccc2cccnc12	99.4	-	-	-
CC1CN(c2ccc(Oc3ccccc3)cc2)c2nc3c(c(=O)n(CC(N)=O)c(=O)n3C)n2C1 (stereo unspecified)	-	95	-	-
COc1ccc(-c2nnc(Nc3ccc(S(=O)(=O)Nc4nccs4)cc3)c3ccccc23)cc1	52	-	-	-
CN(CC(=O)Nc1ccc2c(c1)OCCO2)S(=O)(=O)c1cccc2cccnc12	-	-	-	-
CCN1CC=C2C(C#N)=C(N)C(C#N)(C#N)C(c3cc(Cl)ccc3Cl)C2C1 (stereo unspecified)	73	-	-	-
CCOc1cc(C2C(C#N)=C(N)OC(C)=C2C(C)=O)cc(Br)c1O (stereo unspecified)	51.3	-	-	-
COc1cc(C2C(C#N)=C(N)OC3=C2C(=O)CC(C)(C)C3)c([N+](=O)[O-])cc1OC (stereo unspecified)	86.1	-	-	-
NC(=O)C1CCN(CCS(=O)(=O)c2ccc(Cl)cc2)CC1	-	-	-	-
C/C(=N\O)c1cc(Cl)ccc1O	-	92	-	-
c1ccc(OCc2nnc3sc(-c4cccs4)nn23)cc1	-	-	-	-
O=C(O)CCC(=O)Nc1ccc(Oc2ncnc3cc(Cl)ccc23)nc1	-	-	-	-
COc1ccc(CCNC(=O)CCC2COc3ccccc3O2)cc1OC (stereo unspecified)	-	-	-	-
COc1ccc(CCNC(=O)Cn2cnc3c(cnn3-c3ccccc3Cl)c2=O)cc1OC	-	30.6[fluorescence artefact?]	-	-
CCC1C2CN(C(C)=O)CC=C2C(C#N)=C(N)C1(C#N)C#N (stereo unspecified)	-	-	-	-
Cc1ccc2c(c1)C(c1ccccc1)CC(=O)O2 (stereo unspecified)	-	-	-	-
O=C(COc1ccccc1Cl)NC(=O)NC1CCCC1	-	-	-	57
COc1ccc(CC(=O)Nc2ccc(-c3nnc(-c4ccccc4)o3)cc2)cc1OC	-	33	-	-
COc1ccc(/C=C2/N=C(c3cccs3)OC2=O)cc1OC(C)C	107.4	-	-	-
CC12CCC(C(=O)N3CCCCC3)([C@H](Br)C1=O)C2(C)C (stereo partly specified)	-	-	-	-
COc1ccc2[nH]c(C)cc(=O)c2c1	-	-	-	-
SMILES	EBV gp42 inh	eIF4E 4G PPI	L929 necroptosis	TNF death inh
COc1ccccc1OCCC(=O)OCC(=O)c1c(N)n(C)c(=O)n(C)c1=O	-	-	-	-
O=C1CCCc2c1[nH]c1ccccc21	-	-	-	-
COc1ccc(-n2cc(-c3ccccc3)c3c(N4CC(C)OC(C)C4)ncnc32)cc1 (stereo unspecified)	-	-	-	-
CC(C)c1ccc(/C=N/NC(=O)c2ccccn2)cc1	-	55	-	-
CC(C)OP(=O)(OC(C)C)C(Nc1ccccc1)c1cccnc1 (stereo unspecified)	-	-	-	-
CCCCC(=O)Nc1ccc2oc(-c3ccncc3)nc2c1	-	55	-	-
O=C(Nc1cccnc1)C1CCC(CNS(=O)(=O)c2cccc3nsnc23)CC1 (stereo unspecified)	-	-	-	-
O=C(NCCN1CCCCCC1)C1CCCN1S(=O)(=O)c1cccc2nsnc12 (stereo unspecified)	-	-	-	-
COc1ccc(Cc2nnc(NC(=O)Cc3cccs3)s2)cc1OC	68	37	-	-
O=C(Nc1nccs1)c1cccc(NC(=O)C2CC2)c1	-	-	-	-
Cc1cc(C)n2nc(C(=O)NCc3ccccc3)cc2n1	-	30.1	-	-
Cc1ccc(CSc2nnc3c(n2)OC2(Nc4ccccc4-3)C(=O)Nc3ccc(F)cc32)cc1 (stereo unspecified)	151	-	-	-
CCOC(=O)C(NCc1ccccc1OC)(NC(=O)c1ccccc1)C(F)(F)F (stereo unspecified)	-	-	-	-
COc1cccc2c1C(=O)c1c(O)c3c(c(O)c1C2=O)C[C@@](O)(C(=O)CO)C[C@@H]3O[C@H]1C[C@H](N)[C@H](O)[C@H](C)O1	+	50[fluorescence artefact?]	-	-
CCCOc1ccc(C(=O)CCN2CCN(C(=O)OCC)CC2)cc1	-	-	-	-
CCOC(=O)C1CCCN(c2nc3ccccc3nc2C(C#N)C(=O)NCc2ccccc2)C1 (stereo unspecified)	54.0	-	-	-
COc1cccc(CC2(CO)CCCN(Cc3sc(N4CCCC4)nc3Cl)C2)c1 (stereo unspecified)	-	-	-	-
CC(=O)N/N=C/c1cc(C(C)(C)C)cc(/C=N/NC(C)=O)c1O	67	-	-	-
O=C(OCCN1C(=O)c2ccccc2C1=O)c1ccc(S(=O)(=O)N2CCCCCC2)cc1	-	-	-	-
CC1CCC(C(C)C)C(OC(=O)COC(=O)c2ccc(N)cc2)C1 (stereo unspecified)	-	54	-	-
COc1cc(/C=C2/C(=O)c3cccc([N+](=O)[O-])c3C2=O)c(Br)cc1O	54	-	-	-
O=c1c2ccccc2sn1-c1nccs1	-	68.2	-	-
O=C1CCCC(O)=C1C(C#Cc1ccccc1)C1=C(O)CCCC1=O	-	42.2[fluorescence artefact?]	-	-
Cc1cc(S(=O)(=O)N2CCCC(C(=O)Nc3ccc(C(=O)O)cc3)C2)ccc1Cl (stereo unspecified)	-	-	-	-
O=C1Nc2ccccc2/C1=C/c1cnc(-c2ccccc2)[nH]1	59	-	-	-
SMILES	EBV gp42 inh	eIF4E 4G PPI	L929 necroptosis	TNF death inh
CCSc1nnc(NC(=O)CSc2nnc(C)c(=O)n2N)s1	-	-	-	-
CCCCNc1ccc2c3c(cccc13)C(=O)N(CCCC)C2=O	181	-	-	-
O=C(c1ccc(-n2cccn2)cc1)N1CCc2c([nH]c3ccccc23)C1c1ccccn1 (stereo unspecified)	-	-	-	-
CN(C)S(=O)(=O)c1cccc(-n2sc3ccccc3c2=O)c1	-	55.6	-	-
COc1ccc(OC)c(NC(=O)COC(=O)c2cc3c(s2)CCC3)c1	-	36.5	-	-
Clc1ccc(Cl)c(-c2nn3c(COc4ccccc4)nnc3s2)c1	-	34[fluorescence artefact?]	-	-
O=C1NC(=O)[C@@H]2C3c4ccccc4C=CN3[C@H](C(=O)c3cccs3)[C@H]12 (stereo partly specified)	88	-	-	-
COCCCNC(=O)CSc1ccsc1[N+](=O)[O-]	-	-	-	-
Cc1ccccc1NC(=O)Cc1nnc(NC(=O)Nc2ccccc2F)s1	-	-	-	-

Bioassay records as filed in PubChem BioAssay.
